# Legend:
# [1] = molecular target: Serine/threonine-protein kinase PAK 6 (Homo sapiens) (UniProt Q9NQU5); conditions: at 1 µM;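 also: values are mean percent inhibition of PAK6 kinase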
# [2] = tested on: Tyrosine-protein kinase ABL1 (Homo sapiens), P00519 [E255K]; conditions: at 0.1 µM
# [3] = tested on: Tyrosine-protein kinase ABL1 (Homo sapiens), P00519 [E255K]; conditions: at 1 µM
# [4] = tested on: Tyrosine-protein kinase ABL1 (Homo sapiens), P00519 [H396P]; conditions: at 0.1 µM
# [5] = tested on: Tyrosine-protein kinase ABL1 (Homo sapiens), P00519 [H396P]; conditions: at 1 µM
# [6] = tested on: Tyrosine-protein kinase ABL1 (Homo sapiens), P00519 [M351T]; conditions: at 0.1 µM
# [7] = tested on: Tyrosine-protein kinase ABL1 (Homo sapiens), P00519 [M351T]; conditions: at 1 µM
# [8] = tested on: Tyrosine-protein kinase ABL1 (Homo sapiens), P00519 [Q252H]; conditions: at 0.1 µM
# [9] = tested on: Tyrosine-protein kinase ABL1 (Homo sapiens), P00519 [Q252H]; conditions: at 1 µM
# [10] = tested on: Tyrosine-protein kinase ABL1 (Homo sapiens), P00519 [T315I]; conditions: at 0.1 µM
# Chain of Serine/threonine-protein kinase PAK 6 (Homo sapiens) (Q9NQU5 whole entry, looked up): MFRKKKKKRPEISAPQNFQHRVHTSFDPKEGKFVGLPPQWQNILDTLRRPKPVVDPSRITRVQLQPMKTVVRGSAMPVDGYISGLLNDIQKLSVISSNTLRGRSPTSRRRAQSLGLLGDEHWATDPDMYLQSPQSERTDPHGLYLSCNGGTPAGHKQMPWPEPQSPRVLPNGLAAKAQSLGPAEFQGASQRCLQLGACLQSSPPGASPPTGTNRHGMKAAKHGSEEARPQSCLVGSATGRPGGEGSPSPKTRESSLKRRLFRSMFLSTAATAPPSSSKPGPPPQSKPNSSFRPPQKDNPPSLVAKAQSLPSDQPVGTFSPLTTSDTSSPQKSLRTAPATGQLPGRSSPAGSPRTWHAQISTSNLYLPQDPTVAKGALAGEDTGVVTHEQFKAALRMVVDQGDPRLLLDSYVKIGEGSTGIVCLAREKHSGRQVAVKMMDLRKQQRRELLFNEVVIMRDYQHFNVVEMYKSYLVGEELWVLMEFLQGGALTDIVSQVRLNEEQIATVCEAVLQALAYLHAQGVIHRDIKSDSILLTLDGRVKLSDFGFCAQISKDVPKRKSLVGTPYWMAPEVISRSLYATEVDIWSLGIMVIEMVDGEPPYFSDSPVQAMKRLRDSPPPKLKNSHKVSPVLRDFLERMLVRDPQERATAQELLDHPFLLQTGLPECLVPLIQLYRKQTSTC
SMILES,inhibition [1] [%],inhibition [2] [%],inhibition [3] [%],inhibition [4] [%],inhibition [5] [%],inhibition [6] [%],inhibition [7] [%],inhibition [8] [%],inhibition [9] [%],inhibition [10] [%]
c1ccc(Nc2ncc(-c3ccccc3)o2)cc1,-5.22,2.44,8.33,6.74,20.6,1.76,17.6,5.59,13.7,-0.57
CCCN1CCCC(c2ccc(Nc3nc(Nc4cc(F)ccc4C(N)=O)c4cc[nH]c4n3)c(OC)c2)C1 (stereo not given),-5.69,3.9,5.75,5.07,4.96,1.54,5.35,4.96,7.24,4.52
FC(F)(F)c1ccc(-c2nn3ncccc3c2-c2ccnc(Nc3ccc4c(c3)OCCO4)n2)cc1,15.5,-0.31,0.99,0.37,8.02,1.83,13.9,2.75,8.01,1.73
CN(c1ccc(NC(=O)Nc2ccc(OC(F)(F)F)cc2)cc1)c1ccnc(Nc2cccc(S(N)(=O)=O)c2)n1,-2,17.2,65.3,47.6,86.9,64.9,91.2,65.8,90.2,48.7
COC(=O)Nc1nc2cc(Oc3ccc(NC(=O)Nc4cccc(Br)c4)cc3)ccc2[nH]1,-4.46,4.52,5.09,16.4,35,42.6,54.6,39.7,57.8,30.1
N#Cc1c(NC(=O)c2ccccc2F)sc2c1CCCC2,3.35,-0.62,1.08,0.3,-1.4,0.7,0.57,-0.76,-0.72,-0.91
CN(C)c1cc2c(Nc3ccc4c(cnn4Cc4ccccc4)c3)ncnc2cn1,-3.27,1.1,1.85,0.57,0.96,-0.53,1.01,0.79,3.55,-1.13
COc1cc2ncnc(Nc3ccc(C)c(O)c3)c2cc1OC,0.34,42.3,85.8,48.1,87.4,42.5,84.5,41.1,81.8,16.5
COc1ccc(-c2nn3ncccc3c2-c2ccnc(Nc3cccc(C(F)(F)F)c3)n2)cc1,-2.65,1.06,3.04,3.97,7.02,2.28,27,2.67,17.5,2.45
CN(C)C(=O)O[C@H]1CN[C@H](C#Cc2cc3ncnc(Nc4ccc(OCc5cccc(F)c5)c(Cl)c4)c3s2)C1,7.18,2,3.31,2.06,-0.36,0.95,0.49,4.6,3.58,2.75
ON=C1CCc2cc(-c3nc(C4CCNCC4)[nH]c3-c3ccncc3)ccc21,0,-0.03,0.64,0.53,2.54,0.36,1.06,1.13,2.38,1.29
Oc1cccc(-c2nc(-c3ccccc3)[nH]c2-c2ccncc2)c1,2.02,6.54,26.7,9.87,36.6,8.39,31.3,7.9,27,3.52
CS(=O)(=O)Nc1cccc(-c2ccc3c(NC(=O)C4CC4)n[nH]c3c2)c1,-4.78,1.67,7,2.46,16.8,3.14,16,0.49,7.01,3.71
CN1CCN(C(=O)c2ccc(NC(=O)Nc3ccc(N(C)c4ccnc(Nc5ccc(CS(C)(=O)=O)cc5)n4)cc3)cc2)CC1,-8.2,3.11,29.9,18.1,67.8,24.1,72.6,21,69.6,17.6
c1ccc(Cc2nc3ccc(Nc4ncnc5ccccc45)cc3[nH]2)cc1,7.47,2.13,4.34,1.27,3.84,0.27,5.2,4.19,6.39,2.12
Cc1ccc(C(=O)NC2CC2)cc1-c1ccc2[nH]ncc2c1,-8.86,-0.87,-0.81,-1.68,1.02,1.39,2.89,-1.32,2.09,-2.71
Nc1ccc(C#Cc2cncnc2Nc2ccc(OCc3cccc(F)c3)c(Cl)c2)cc1,-1.86,2.88,3.39,2.21,2.72,-1.21,0.91,2.9,2.24,1.6

SMILES,inhibition [1] [%],inhibition [2] [%],inhibition [3] [%],inhibition [4] [%],inhibition [5] [%],inhibition [6] [%],inhibition [7] [%],inhibition [8] [%],inhibition [9] [%],inhibition [10] [%]
[O-][S+]1CCN(Cc2ccc(-c3ccc4ncnc(Nc5ccc(OCc6ccccc6)c(Cl)c5)c4c3)o2)CC1,-2.46,1.62,1.35,1.53,2.74,0.68,2.75,2.06,3.61,0.16
Cc1ccc(O)cc1Nc1ccnc2ccc(S(C)(=O)=O)cc12,4.09,94.4,95.8,94.8,96.4,90.6,94.3,93,96.3,3.68
COc1cc(Nc2nccc(-c3cnn4ncccc34)n2)cc(OC)c1,-1.82,6.96,46,11.9,59.5,13.7,63.4,18,68.6,5.15
Nc1nccc(C#Cc2cncnc2Nc2ccc(OCc3cccc(F)c3)c(Cl)c2)n1,1.07,3.67,3.58,3.32,2.76,1.11,0.59,2.18,0.52,2.46
CCS(=O)(=O)c1ccc(OC)c(Nc2ncc(-c3cccc(OC)c3)o2)c1,2.64,34,81.1,41.6,85.4,43.2,86.1,46.6,86.5,6.23
NC(=O)c1sc(-n2cnc3ccccc32)cc1OCc1ccccc1Br,-4.72,2.67,4,4.21,6.63,0.66,3.16,3.16,4.86,3.2
COC(=O)c1ccc2c(c1)C(=Cc1cc(Br)c(O)c(Br)c1)C(=O)N2,-6.8,2.18,13.1,4.03,14.9,0.64,12.9,2.75,15.8,1.82
CC(C)c1ccc2c(c1)NC(=O)/C2=N/Nc1ccc(S(N)(=O)=O)cc1,-5.25,1.09,12,5.36,33.7,7.06,38,4.4,26.6,1.24
CN(C)CCCn1c(-c2nonc2N)nc2cnccc21,-2.15,3.28,4.1,2.64,1.22,1.53,3.51,3.76,2.62,2.51
O=C(Nc1ccc(Oc2ccc3[nH]c(NC(=O)c4ccco4)nc3c2)cc1)Nc1cc(C(F)(F)F)ccc1F,6.45,15.2,67.1,60.1,92,72.4,93.2,68.6,91.6,76.3
NS(=O)(=O)c1cccc(-c2cc3ccncc3cc2OCc2ccccc2)c1,-4,1.9,4.18,4.37,9.55,3.86,8.19,3.13,6.44,3.3
NS(=O)(=O)c1ccc(NC=C2C(=O)Nc3ccc4ncsc4c32)cc1,-1.77,6.89,37.9,10.9,46.7,10.9,50.6,14.4,56.3,15
CCn1c(-c2nonc2N)nc2ccc(F)cc21,0.67,2.57,4.59,4.55,4.61,2.2,2.4,4.86,3.17,3.34
COc1cc2ncn(-c3cc(OCc4ccccc4S(C)(=O)=O)c(C#N)s3)c2cc1OC,9.78,9.96,46.7,12.2,49.5,9.97,49.6,10,43.9,6.41
OCc1ccc(-c2nc(-c3ccccn3)c(-c3ccc4c(c3)OCO4)[nH]2)cc1,5.51,4,3.72,2.95,3.25,1.06,2.45,3.06,3.19,1.99
CCS(=O)(=O)c1ccc(OC)c(Nc2nccc(N(C)c3ccc4c(C)n[nH]c4c3)n2)c1,-6.63,50.5,88.7,61.1,90.5,54,88.3,57.7,89.6,3.83

# Reference: ChEMBL document CHEMBL1961873, “Compounds: GSK PKIS; Assays: Nanosyn kinase panel” (2012)
